# According to PubChem BioAssay (NCATS):
# Inconclusive results are not listed. Active and inactive are the calls of the source. Calls follow the shape of the dose curve; as a rule, active = well fitted inhibition curve with a large enough effect; inconclusive = small, poorly fitted or top-dose-only effect; inactive = flat fitted curve, though single readings scatter.
# Tested on: FAB9
# Experiment: qHTS profiling for inhibitors of Plasmodium falciparum proliferation (AID 504749); also: nearly all actives have a fitted effect of over 60% in size;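 as to activity, negative = inhibition: 0% = DMSO vehicle and full inhibition = artemisinin control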
# Conditions: P. falciparum in erythrocytes, SYBR Green DNA, 72 h; series mostly up to 28.7 µM; activity, negative = inhibition: at the top concentration
# In short: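 Fluorescence of SYBR Green-bound parasite DNA, read at 485/535 nm, served as the growth measure. Infected erythrocytes were cultured with compound 72 h; artemisinin (0.29 uM) and DMSO wells defined the normalization range.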
# Potency is read from the fitted curve at half-maximal effect.
Structure (SMILES),"activity, negative = inhibition",Potency
COc1ccc(OC)c(C(O)C(C)N)c1 (stereo not given),5.63% (inactive),–
CCON=O,7.86% (inactive),–
CCCCCl,6.79% (inactive),–
COC([CH2][Hg])CNC(=O)c1ccccc1OCC(=O)O (stereo not given),4.75% (inactive),–
CC(C)(O)C1C2OC(=O)C1C1(O)CC3OC34C(=O)OC2C14C (stereo not given),-7.93% (inactive),–
C[CH2][Hg][S]c1ccccc1C(=O)O,–,5.62 µM (active)
O=C1C2CC=CCC2C(=O)N1SC(Cl)(Cl)Cl (stereo not given),4.69% (inactive),–
N#CN,3.94% (inactive),–
O=C1CCCCC1CN1CCCCC1 (stereo not given),8.21% (inactive),–
CN1C2CCC1CC(OC(c1ccccc1)c1ccc(Cl)cc1)C2 (stereo not given),–,11.2 µM (active)
COC1=CC=C2[C@H]3Cc4ccc(OC)c5c4[C@@]2(CCN3C)[C@H]1O5,3.21% [at 12.8 µM] (inactive),–
S=C=S,8.07% (inactive),–
O=[N+]([O-])C(Br)(CO)CO,9.04% (inactive),–
COc1ccc2c3c1O[C@H]1C(=O)CC[C@H]4[C@@H](C2)N(C)CC[C@]314,0.158% (inactive),–
CC(=O)O[C@H]1CC[C@H]2[C@@H]3CCC4=CC(=O)CCC4=C3C=C[C@]12C,1.06% (inactive),–
CCCCCCCCOC(=O)c1ccccc1C(=O)OCCCCCCCC,14.7% (inactive),–
O=C1CCO1,5.5% (inactive),–
O=C(CS(=O)C(c1ccccc1)c1ccccc1)NO (stereo not given),-1.76% (inactive),–
C=CCN1CC[C@]23c4c5ccc(O)c4O[C@H]2[C@@H](O)C=C[C@H]3[C@H]1C5,10.8% (inactive),–
O=c1[nH]cc(N(CCCl)CCCl)c(=O)[nH]1,1.06% (inactive),–
CCC(N)Cc1c[nH]c2ccccc12 (stereo not given),7.13% (inactive),–
C#CC(C)(O)CC (stereo not given),-0.521% (inactive),–
CCCCNCC(O)c1ccc(O)cc1 (stereo not given),2.75% (inactive),–
O[C@H]1[C@H]2[C@H](O)CCCN2C[C@H]1O,2.07% (inactive),–
C=CCN1CCC23c4c5ccc(O)c4O[C@H]2C(=O)CC[C@@]3(O)C1C5 (stereo not given in full),3.9% (inactive),–
